Source: PubChem (National Center for Advancing Translational Sciences (NCATS))
BRCA1 expr up – BRCA1 expression activation. MCF7-BRCA1-FFLuc reporter, luminescence, 48 h; response scale: scaled: vehicle 0%, 10 µM genistein 100%. Potency, µM (series often up to 46.1 µM), for inactives: at the highest dose activation, most hits filed as activators. 380,000 tested, 1.1% active. AID 624202; further: potency means the concentration at half of the fitted maximal effect; nearly all actives have a fitted effect of over 80% in size
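Luminescence from a BRCA1-driven firefly luciferase in MCF7 cells was the read-out, taken 15 min after substrate addition following 48 h compound exposure at 37 °C. Data were normalized to a 10 microM genistein control and DMSO vehicle.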
VP16 counter – counter-screen for ROR gamma inhibitors: Gal4-VP16 reporter; Drosophila S2 Gal4-VP16 UAS-luciferase, luminescence, 20 h; Potency, µM (series often up to 53.6 µM), inactives show top-dose activity, negative = inhibition, hits mostly inhibitors; 310,000 tested, 3.5% active; AID 2546;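 further: Gal4-VP16 expression switched on by copper sulfate through the metallothionein promoter; potency means the concentration at half of the fitted maximal effect; on the % scale 0 is the no-effect control and ±100 the full control effect; nearly all actives have a fitted effect of over 50% in size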
RORg inh – blocks mouse ROR gamma transcriptional activity; Drosophila S2 Gal4-RORgamma UAS-luciferase reporter, 20 h; P51450; Potency, µM (doses to about 53.6 µM), without a hit: at the highest dose activity change, negative = inhibition, usual class: inhibitors; 310,000 tested, 5.4% active; further: potency means the concentration at half of the fitted maximal effect; on the % scale 0 is the no-effect control and ±100 the full control effect; nearly all actives have a fitted effect of over 60% in size
Target sequence (P51450 whole entry, looked up, the tested form may be a part): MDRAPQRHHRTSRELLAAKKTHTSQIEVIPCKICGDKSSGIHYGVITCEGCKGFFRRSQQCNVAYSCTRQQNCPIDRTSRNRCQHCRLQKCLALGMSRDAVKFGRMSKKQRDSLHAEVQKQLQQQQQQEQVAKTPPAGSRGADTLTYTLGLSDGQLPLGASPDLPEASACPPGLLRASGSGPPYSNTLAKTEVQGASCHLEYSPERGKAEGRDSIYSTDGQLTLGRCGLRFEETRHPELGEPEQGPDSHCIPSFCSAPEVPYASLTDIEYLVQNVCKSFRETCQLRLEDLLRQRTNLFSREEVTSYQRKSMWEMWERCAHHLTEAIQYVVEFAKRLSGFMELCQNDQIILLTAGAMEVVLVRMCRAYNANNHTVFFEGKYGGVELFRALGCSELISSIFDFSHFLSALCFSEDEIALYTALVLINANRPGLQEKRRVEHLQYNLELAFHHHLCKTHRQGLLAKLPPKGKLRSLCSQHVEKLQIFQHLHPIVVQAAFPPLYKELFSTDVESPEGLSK
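Compounds are pin-transferred onto Drosophila Schneider cells expressing a copper-inducible Gal4–ROR gamma transactivation domain fusion. After 1 hr, copper sulfate is added to 700 uM final; luciferase is read 20 hr later.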
Giardia kill – kills Giardia lamblia. Giardia lamblia trophozoite viability. activity change, % at 7.66 µM, hits read low. 340,000 tested, 0.15% active. AID 540267; in the data active means activity change below about -80%; inconclusive means between about -30% and that limit;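 further: parasites exposed to compound for two days anaerobically before the ATP read; on the % scale 0 is the no-effect control and ±100 the full control effect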
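Giardia lamblia trophozoites (100 cells/well) were incubated with compounds for 48 h at 37 deg C under anaerobic conditions. Viability was read as ATP content by one-step luminescence after 15-30 min at room temperature.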
ELG1 repair inh – ELG1-dependent DNA repair inhibition | HEK293T ELG1-luciferase reporter, luminescence, 16 h; DNA damage induced by 5-fluorouridine | Potency, µM (series often up to 46.1 µM), without a hit: at the highest dose activity change, negative = inhibition, usual class: inhibitors | 330,000 tested, 2.3% active; further: potency means the concentration at half of the fitted maximal effect; on the % scale 0 is the no-effect control and ±100 the full control effect; nearly all actives have a fitted effect of over 55% in size
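Reporter activity after DNA damage by 5-fluorouridine is monitored. Compound-treated cells incubate 16 hr at 37 °C, then ONE-Glo is added for 30 min before luminescence reading.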
p53 reactivation – re-activators of mutant p53. H1299 p53-A138V BP100-luciferase reporter, luminescence, 24 h. Potency, µM (series often up to 92.2 µM), for the others: at the top dose activity change, positive = activation, most hits filed as activators. 320,000 tested, 0.063% active. AID 504706; further: potency means the concentration at half of the fitted maximal effect; % of control where 0% means no effect; nearly all actives have a fitted effect of over 45% in size
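p53-null H1299 cells stably carrying temperature-sensitive p53-A138V and a BP100-luciferase reporter were pinned with compounds (4-point, 1:5 series) and held 24 hrs at 37 deg C. Luminescence was read 10 min after detection reagent.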
ELG1 FLuc counter – luciferase inhibition in cell-free luciferin readout for ELG1 hits | shares compounds with ELG1 repair inh | cell-free firefly luciferase luminescence counter-screen, ViewLux | Potency, µM (top dose mostly 46.1 µM), for inactives: at the highest dose activity change, negative = inhibition, usual class: inhibitors | 350 tested, 3% active | AID 624247; further: potency means the concentration at half of the fitted maximal effect; on the % scale 0 is the no-effect control and ±100 the full control effect
ELG1-Luc inh – confirmation of human ELG1-dependent DNA repair inhibitors | shares compounds with ELG1 repair inh | 670 tested, 68% active | HEK293T ELG1-luciferase levels, luminescence; cells co-treated with 5-fluorouridine | Potency, µM (highest dose often 46.1 µM), for the others: at the highest dose activity change, negative = inhibition, hits mostly inhibitors; further: potency means the concentration at half of the fitted maximal effect; on the % scale 0 is the no-effect control and ±100 the full control effect; nearly all actives have a fitted effect of over 55% in size
ELG1 MMS Luc – MMS-stimulated human ELG1 repair inhibition, confirmed; AID 624249; 670 tested, 53% active; Potency, µM (top dose mostly 46.1 µM), without a hit: at the top dose activity change, negative = inhibition, most hits filed as inhibitors; shares compounds with ELG1 repair inh; HEK293T luciferase-tagged ELG1 level, MMS stimulated; further: potency means the concentration at half of the fitted maximal effect; on the % scale 0 is the no-effect control and ±100 the full control effect; nearly all actives have a fitted effect of over 60% in size
ELG1 5FU viab – confirmation of ELG1 repair inhibitors: viability with 5FU; shares compounds with ELG1 repair inh; cell viability with 5-FU, ELG1-dependent repair; Potency, µM (doses to about 46.1 µM), for the others: at the highest dose activity change, negative = viability loss, usual class: cytotoxic; 670 tested, under 10 active; AID 624250;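 further: ELG1-luc HEK293T cells cotreated with 5-fluorouridine at 10 µM final; potency means the concentration at half of the fitted maximal effect; viability measured 16 h after compound addition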
ELG1 MMS cell – confirmation of ELG1 repair inhibitors: viability with MMS; 670 tested, 33% active; shares compounds with ELG1 repair inh; Cell viability with MMS, ELG1-dependent DNA repair; AID 624251; Potency, µM (doses to about 46.1 µM), for the others: top-dose activity change, negative = viability loss, most hits filed as cytotoxic;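 further: ELG1-luc HEK293T cells co-treated with 10 µM MMS; potency means the concentration at half of the fitted maximal effect; viability read 16 h after compound addition; on the % scale 0 is the no-effect control and ±100 the full control effect; nearly all actives have a fitted effect of over 60% in size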
Cell viab unstim – affects unstimulated cell viability, ELG1 hit counter-screen | shares compounds with ELG1 repair inh | cell viability counter-screen, unstimulated, luminescence | Potency, µM (doses to about 45.9 µM), for inactives: top-dose activity change, negative = loss of viability, usual class: cytotoxic | 900 tested, 8% active | AID 624252;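 further: potency means the concentration at half of the fitted maximal effect; compound exposure lasted 16 hours before reading; on the % scale 0 is the no-effect control and ±100 the full control effect; nearly all actives have a fitted effect of over 55% in size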
FLuc enzyme – inhibits purified firefly luciferase, counter-screen for ELG1 hits. shares compounds with ELG1 repair inh. purified firefly luciferase, luminescence counter-screen. Potency, µM (highest dose often 57.5 µM), without a hit: at the top dose activity, negative = inhibition, actives largely listed as inhibitors. 350 tested, 10% active; further: potency means the concentration at half of the fitted maximal effect; on the % scale 0 is the no-effect control and ±100 the full control effect
* = called active by the depositor; ? = inconclusive; . = no result given; [ ] = remark or other dose. Hits are enriched below; roughly 7.6% of the tested compounds scored in any of these assays. Unless noted, the call rests on the fitted dose curve; in most records, active means well fitted curve in the direction sought with a large enough effect; inconclusive means small, poorly fitted or top-dose-only effect, or another doubt; inactive means no such curve, though single readings can be large; an effect the other way counts as inactive or inconclusive.

SMILES | BRCA1 expr up | VP16 counter | RORg inh | Giardia kill | ELG1 repair inh | p53 reactivation | ELG1-Luc inh | ELG1 MMS Luc | ELG1 5FU viab | ELG1 MMS cell | Cell viab unstim | others
Cc1cc(-c2nnc(CCC(=O)NC(C)c3cccc4ccccc34)o2)no1 (stereo not drawn) | 10% | 28% | 10% | -11 | 0% | 0% | . | . | . | . | .
Cc1ccc(Cl)cc1NC(=O)c1ccc(NC(=O)CCC(=O)O)cc1 | 23% | -5% | -9% | -2 | -5% | -14% | . | . | . | . | .
COc1ccc(NC(=O)CNC(=O)c2nn(-c3ccc(OC)c(Cl)c3)c(=O)c3ccccc23)c(OC)c1 | 1% | 3% | 1% | 5 | 5.8µM* | -7% | 3.5µM* | -2% | 10% | -1% | ? | ELG1 FLuc counter=-3%;FLuc enzyme=-13%
Cc1ccc2c(c1)sc1nc(=O)n(-c3ccccc3)c(=O)n12 | ? | 29% | 9% | -11 | ? | 26% | . | . | . | . | 1% | ELG1 FLuc counter=54%;FLuc enzyme=?
CCOC(=O)c1[nH]c(C)c(C(=O)OCc2c(C)noc2C)c1C | -32% | 11% | 40% | 25 | -28% | -4% | . | . | . | . | .
CCCCn1c(SCC(=O)Nc2nnc(CC)s2)nc2c1c(=O)n(C)c(=O)n2C | -89% | 0% | 12% | 8 | 2.5µM* | 8% | ? | 11% | -14% | ? | ?
O=[N+]([O-])c1ccc(NC(=S)NCCc2ccccc2)cc1 | -40% | 16% | -12% | -8 | ? | ? | . | . | . | . | .
O=[N+]([O-])c1cc2c(c(CSc3nnc(Nc4ccccc4)s3)c1)OCOC2 | 1% | 0% | -1% | -15 | 4.6µM* | 3% | ? | 1µM* | 0% | 0.79µM* | ?
COc1ccccc1-c1noc(-c2ccccc2)n1 | ? | 4% | -4% | -22 | ? | ? | . | . | . | . | .
CCOC(=O)c1c(NC(=O)COC(=O)c2ccc([N+](=O)[O-])cc2)sc(C(=O)N(C)C)c1C | 0% | . | . | 7 | -1% | -1% | . | . | . | . | .
COc1ccc2c(c1)c(CC(=O)Nc1ccccc1OC)c(C)n2C(=O)c1ccc(Cl)cc1 | -54% | -11% | 25% | 38 | -20% | -10% | 10µM* | ? | ? | ? | -3% | ELG1 FLuc counter=3%;FLuc enzyme=3%
CCOc1cc(C(=O)NCc2ccco2)cc(OCC)c1OCC | -3% | 23% | 100% | -4 | -20% | . | . | . | . | . | .
O=C(O)c1cccc(Nc2nc(N3CCOCC3)nc(N3CCOCC3)n2)c1 | -2% | 7% | -17% | -6 | -1% | -10% | 0% | 23% | -1% | -4% | -7% | ELG1 FLuc counter=21%;FLuc enzyme=-9%
CCOC(=O)c1c(C)[nH]c(C)c1S(=O)(=O)NCC1CCN(Cc2cccc(F)c2)CC1 | -6% | -16% | -19% | -3 | ? | 6% | . | . | . | . | .
CC(=O)OC1CC2(C)C(CCC2(O)C(C)=O)C2CCC3C(Cl)C(=O)CCC3(C)C12 (stereo not drawn) | -17% | . | . | 20 | . | . | . | . | . | . | .
Cc1ccc(-c2cc(C(=O)NCc3cccs3)no2)cc1 | 4.5µM* | 8% | 38% | 12 | ? | ? | . | . | . | . | 9% | ELG1 FLuc counter=54%;FLuc enzyme=?
O=C(Nc1ccc(NC(=O)c2cccs2)c(Cl)c1)c1ccco1 | -17% | -14% | -20% | ? | -24% | 0% | . | . | . | . | .
O=C(Nc1ccc2c(c1)OCO2)C1Cc2c(-c3ccc(Cl)cc3)ccnc2O1 (stereo not drawn) | -64% | . | . | . | . | . | . | . | . | . | .
O=C(Nc1ncnc2sc3c(c12)CCC3)c1ccco1 | -72% | -7% | -19% | 17 | ? | -13% | . | . | . | . | .
Cc1ccccc1N1CCN(C2=NC(=O)/C(=C/c3cn[nH]c3-c3ccccc3)S2)CC1 | 18% | -15% | -4% | 0 | 0.82µM* | 1% | 1.3µM* | 0% | ? | 1% | 0% | ELG1 FLuc counter=33%;FLuc enzyme=-3%
COc1ccc(C(=O)NCCc2nnc3ccc(SCC(=O)NCc4ccccc4)nn23)cc1 | -21% | 17% | 20% | 10 | ? | 13% | . | . | . | . | .
O=c1c2ccccc2oc2ccc(-c3ccc4cc[nH]c4c3)cc12 | 0% | . | . | -27 | ? | . | . | . | . | . | ? | ELG1 FLuc counter=94%;FLuc enzyme=0.41µM*
Cc1ccc(C(=O)N2CCn3c(C)ccc3C2C)cc1 (stereo not drawn) | -31% | 3%[10 µM] | -29% | -11 | -10% | 1% | . | . | . | . | .
CN(CCC#N)C(=O)COC(=O)c1ccc2[nH]c3c(c2c1)CCCC3 | 26% | 0% | 6% | 9 | ? | 3% | . | . | . | . | .
COc1ccc(NC(=O)/C=C/c2cccc(Br)c2)cn1 | 75% | ? | ? | 39 | ? | 19% | . | . | . | . | .
Cc1cc(=O)n2nc(N3CCC(C(=O)Nc4cccc(Cl)c4C)CC3)sc2n1 | -2% | 2% | -8% | -20 | -7% | 4% | . | . | . | . | .
S=c1[nH]nc(C2CCCCC2)n1/N=C/c1ccncc1 | 15% | -14% | ? | 14 | 1.2µM* | -7% | 2.5µM* | 11µM* | -3% | -5% | -4%
CCc1ccc2nc(SCC(=O)Nc3ccccc3N3CCOCC3)c(C#N)cc2c1 | -43% | -3% | -9% | 33 | ? | -2% | ? | 7.1µM* | -15% | 11µM* | ? | ELG1 FLuc counter=4%;FLuc enzyme=3%
